From publication PMC7862700, “An all-to-all approach to the identification of sequence-specific readers for epigenetic DNA modifications on cytosine”

Tests used:
Assay in all cases: DAPPL (digital affinity profiling via proximity ligation, sequencing); 10 mM Tris-HCl pH 7.5, 50 mM NaCl, 1 mM DTT, 4% glycerol, room temperature, 30 min; GST-TFs on glutathione beads, 16-mer random dsDNA library, 0.1% formaldehyde crosslink after washing; high values mean tight binding
Details in all cases: protein: recombinant; tags: N-terminal GST; dsDNA, one strand shown
ERF = target: T1, ERF (Homo sapiens, UniProt P50548 1-548)
T1 sequence: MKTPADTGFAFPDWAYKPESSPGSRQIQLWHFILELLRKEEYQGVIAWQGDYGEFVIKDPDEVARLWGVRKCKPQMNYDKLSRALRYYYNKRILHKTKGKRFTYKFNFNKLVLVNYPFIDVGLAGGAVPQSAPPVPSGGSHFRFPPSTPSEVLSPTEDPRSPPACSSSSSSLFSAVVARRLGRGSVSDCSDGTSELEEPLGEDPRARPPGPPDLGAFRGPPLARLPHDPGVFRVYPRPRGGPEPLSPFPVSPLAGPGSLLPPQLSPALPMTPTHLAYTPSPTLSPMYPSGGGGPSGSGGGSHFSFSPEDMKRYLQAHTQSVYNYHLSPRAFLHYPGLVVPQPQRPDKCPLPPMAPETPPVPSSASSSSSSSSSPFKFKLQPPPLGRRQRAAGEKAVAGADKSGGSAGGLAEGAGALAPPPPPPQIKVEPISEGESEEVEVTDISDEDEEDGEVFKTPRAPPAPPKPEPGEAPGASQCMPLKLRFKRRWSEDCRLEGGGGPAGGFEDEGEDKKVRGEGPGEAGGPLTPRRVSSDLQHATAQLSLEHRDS
Outline: (§1)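 The binding signal reported is, for every hexamer, its read frequency for a factor over its read frequency for the tag-only sample. Reads came from pools of yeast-expressed, GST-fused human transcription factors on glutathione beads, barcoded with DNA and mixed with that sample, which were incubated with 200 nmole of a random double-stranded 16-mer DNA library in Tris/NaCl/DTT/glycerol buffer at room temperature for 30 min. After washing, the pools were crosslinked with 0.1% formaldehyde, proximity-ligated with BsaI/T4 ligase for 1 h at 37 °C, PCR-amplified and sequenced on an Illumina NextSeq500.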

ETV3L = target: T2, ETV3L (Homo sapiens, UniProt Q6ZN32 1-361)
T2 sequence: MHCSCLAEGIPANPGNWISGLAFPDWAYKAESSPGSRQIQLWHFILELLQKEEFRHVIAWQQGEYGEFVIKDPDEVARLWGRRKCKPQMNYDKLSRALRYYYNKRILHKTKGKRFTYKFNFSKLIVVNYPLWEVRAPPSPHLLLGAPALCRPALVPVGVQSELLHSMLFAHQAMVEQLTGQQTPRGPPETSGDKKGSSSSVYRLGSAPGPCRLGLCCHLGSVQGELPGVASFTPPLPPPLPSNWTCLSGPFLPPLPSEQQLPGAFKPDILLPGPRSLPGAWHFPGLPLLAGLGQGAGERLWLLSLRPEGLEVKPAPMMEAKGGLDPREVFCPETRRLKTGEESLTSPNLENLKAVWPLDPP
Outline: as §1

ETS2 = target: T3, ETS2 (Homo sapiens, UniProt P15036 1-469)
T3 sequence: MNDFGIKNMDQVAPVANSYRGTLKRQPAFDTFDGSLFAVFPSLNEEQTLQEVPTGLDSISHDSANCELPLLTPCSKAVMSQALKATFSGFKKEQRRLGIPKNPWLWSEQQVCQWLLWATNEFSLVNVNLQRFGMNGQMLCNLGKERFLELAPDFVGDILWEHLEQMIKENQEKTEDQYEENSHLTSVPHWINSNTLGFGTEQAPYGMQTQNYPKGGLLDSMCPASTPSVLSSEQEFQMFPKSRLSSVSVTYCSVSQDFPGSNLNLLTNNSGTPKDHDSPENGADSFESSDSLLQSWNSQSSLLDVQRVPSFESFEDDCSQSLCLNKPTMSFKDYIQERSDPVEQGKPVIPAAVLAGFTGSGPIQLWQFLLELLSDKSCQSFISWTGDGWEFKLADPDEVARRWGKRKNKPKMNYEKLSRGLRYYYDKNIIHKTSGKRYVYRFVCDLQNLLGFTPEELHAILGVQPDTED
Outline: as §1

SPDEF = target: T4, SPDEF (Homo sapiens, UniProt O95238 1-335)
T4 sequence: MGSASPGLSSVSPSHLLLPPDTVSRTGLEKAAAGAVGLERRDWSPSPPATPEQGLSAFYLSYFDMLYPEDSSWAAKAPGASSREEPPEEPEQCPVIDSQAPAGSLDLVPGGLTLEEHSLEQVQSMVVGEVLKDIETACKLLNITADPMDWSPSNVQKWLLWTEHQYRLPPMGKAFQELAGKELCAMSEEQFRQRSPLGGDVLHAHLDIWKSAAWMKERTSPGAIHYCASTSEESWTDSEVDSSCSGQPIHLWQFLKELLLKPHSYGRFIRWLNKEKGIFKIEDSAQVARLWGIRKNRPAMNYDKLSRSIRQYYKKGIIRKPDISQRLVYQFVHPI
Outline: as §1

ETV7 = target: T5, ETV7 (Homo sapiens, UniProt Q9Y603 1-341)
T5 sequence: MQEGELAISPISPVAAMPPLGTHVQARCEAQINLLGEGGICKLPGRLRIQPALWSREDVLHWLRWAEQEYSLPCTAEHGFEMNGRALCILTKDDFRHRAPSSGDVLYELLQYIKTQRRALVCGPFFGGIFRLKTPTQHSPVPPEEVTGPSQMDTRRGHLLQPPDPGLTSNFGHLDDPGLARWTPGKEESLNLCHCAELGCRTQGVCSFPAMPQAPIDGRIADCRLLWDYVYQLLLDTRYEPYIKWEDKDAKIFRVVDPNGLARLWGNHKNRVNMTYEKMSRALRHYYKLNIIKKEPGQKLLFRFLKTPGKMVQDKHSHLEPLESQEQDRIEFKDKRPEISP
Outline: as §1

ELF5 = target: T6, ELF5 (Homo sapiens, UniProt Q9UKW6-2 1-255)
T6 sequence: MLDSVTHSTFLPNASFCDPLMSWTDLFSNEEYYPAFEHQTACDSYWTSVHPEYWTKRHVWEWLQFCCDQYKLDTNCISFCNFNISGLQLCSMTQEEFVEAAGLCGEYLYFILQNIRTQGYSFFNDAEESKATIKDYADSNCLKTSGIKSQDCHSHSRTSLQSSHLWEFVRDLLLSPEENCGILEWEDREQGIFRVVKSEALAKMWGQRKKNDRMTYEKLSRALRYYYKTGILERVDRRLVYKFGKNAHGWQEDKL
Outline: as §1

ETV3 = target: T7, ETV3 (Homo sapiens, UniProt P41162-2 1-143)
T7 sequence: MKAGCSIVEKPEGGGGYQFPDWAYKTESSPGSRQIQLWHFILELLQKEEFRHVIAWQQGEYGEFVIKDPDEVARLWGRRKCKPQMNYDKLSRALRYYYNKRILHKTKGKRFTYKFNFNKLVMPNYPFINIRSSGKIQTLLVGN
Outline: as §1

ETV6 = ETV6 (Homo sapiens, UniProt P41212 1-452)
Outline: as §1

Chain of ETV6 (P41212 whole entry): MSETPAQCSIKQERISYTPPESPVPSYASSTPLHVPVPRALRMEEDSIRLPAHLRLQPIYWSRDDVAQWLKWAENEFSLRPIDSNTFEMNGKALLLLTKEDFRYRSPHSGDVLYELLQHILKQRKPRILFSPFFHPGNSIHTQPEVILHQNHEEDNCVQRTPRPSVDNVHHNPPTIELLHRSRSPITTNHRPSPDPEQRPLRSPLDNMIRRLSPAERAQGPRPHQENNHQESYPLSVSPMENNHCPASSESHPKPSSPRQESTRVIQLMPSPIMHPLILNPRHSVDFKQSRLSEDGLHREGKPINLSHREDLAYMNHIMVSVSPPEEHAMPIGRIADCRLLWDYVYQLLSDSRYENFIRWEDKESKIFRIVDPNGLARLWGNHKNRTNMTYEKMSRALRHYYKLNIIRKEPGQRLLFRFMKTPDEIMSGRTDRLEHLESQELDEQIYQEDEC

| Sequence | binding signal (ERF) | binding signal (ETV3L) | binding signal (ETS2) | binding signal (SPDEF) | binding signal (ETV7) | binding signal (ELF5) | binding signal (ETV3) | binding signal (ETV6) |
| --- | --- | --- | --- | --- | --- | --- | --- | --- |
| CCCAAC | 1.24 fold enrichment (6-mer frequency, TF over GST control) | 1.13 fold enrichment (6-mer frequency, TF over GST control) | 1.13 fold enrichment (6-mer frequency, TF over GST control) | 1.19 fold enrichment (6-mer frequency, TF over GST control) | 1.06 fold enrichment (6-mer frequency, TF over GST control) | 1.12 fold enrichment (6-mer frequency, TF over GST control) | 1.05 fold enrichment (6-mer frequency, TF over GST control) | 1.17 fold enrichment (6-mer frequency, TF over GST control) |
| ACTCAC | 1.25 fold enrichment (6-mer frequency, TF over GST control) | 1.16 fold enrichment (6-mer frequency, TF over GST control) | 1.28 fold enrichment (6-mer frequency, TF over GST control) | 1.22 fold enrichment (6-mer frequency, TF over GST control) | 1.2 fold enrichment (6-mer frequency, TF over GST control) | 1.21 fold enrichment (6-mer frequency, TF over GST control) | 1.15 fold enrichment (6-mer frequency, TF over GST control) | 1.22 fold enrichment (6-mer frequency, TF over GST control) |
| TGCGTA | 1.15 fold enrichment (6-mer frequency, TF over GST control) | 1.17 fold enrichment (6-mer frequency, TF over GST control) | 1.19 fold enrichment (6-mer frequency, TF over GST control) | 1.12 fold enrichment (6-mer frequency, TF over GST control) | 1.01 fold enrichment (6-mer frequency, TF over GST control) | 1.1 fold enrichment (6-mer frequency, TF over GST control) |  | 1.11 fold enrichment (6-mer frequency, TF over GST control) |
| CGGTCT | 1.21 fold enrichment (6-mer frequency, TF over GST control) | 1.15 fold enrichment (6-mer frequency, TF over GST control) | 1.16 fold enrichment (6-mer frequency, TF over GST control) | 1.09 fold enrichment (6-mer frequency, TF over GST control) | 1.11 fold enrichment (6-mer frequency, TF over GST control) | 1.1 fold enrichment (6-mer frequency, TF over GST control) | 1.22 fold enrichment (6-mer frequency, TF over GST control) | 1.09 fold enrichment (6-mer frequency, TF over GST control) |
| TTACGC | 1.15 fold enrichment (6-mer frequency, TF over GST control) | 1.05 fold enrichment (6-mer frequency, TF over GST control) | 1.1 fold enrichment (6-mer frequency, TF over GST control) | 1.08 fold enrichment (6-mer frequency, TF over GST control) | 1.02 fold enrichment (6-mer frequency, TF over GST control) |  | 1.16 fold enrichment (6-mer frequency, TF over GST control) | 1.11 fold enrichment (6-mer frequency, TF over GST control) |
| TGCGTT | 1.2 fold enrichment (6-mer frequency, TF over GST control) | 1.11 fold enrichment (6-mer frequency, TF over GST control) | 1.09 fold enrichment (6-mer frequency, TF over GST control) | 1.08 fold enrichment (6-mer frequency, TF over GST control) | 1.24 fold enrichment (6-mer frequency, TF over GST control) |  | 1.06 fold enrichment (6-mer frequency, TF over GST control) |  |
| ACACCT | 1.14 fold enrichment (6-mer frequency, TF over GST control) | 1.15 fold enrichment (6-mer frequency, TF over GST control) | 1.05 fold enrichment (6-mer frequency, TF over GST control) | 1.05 fold enrichment (6-mer frequency, TF over GST control) | 1.11 fold enrichment (6-mer frequency, TF over GST control) |  | 1.08 fold enrichment (6-mer frequency, TF over GST control) | 1.06 fold enrichment (6-mer frequency, TF over GST control) |
| AGCAGC | 1.08 fold enrichment (6-mer frequency, TF over GST control) | 1.09 fold enrichment (6-mer frequency, TF over GST control) | 1.2 fold enrichment (6-mer frequency, TF over GST control) | 1.02 fold enrichment (6-mer frequency, TF over GST control) | 1.19 fold enrichment (6-mer frequency, TF over GST control) |  | 1.08 fold enrichment (6-mer frequency, TF over GST control) | 1.04 fold enrichment (6-mer frequency, TF over GST control) |
| TGATCA | 1.15 fold enrichment (6-mer frequency, TF over GST control) | 1.07 fold enrichment (6-mer frequency, TF over GST control) | 1.06 fold enrichment (6-mer frequency, TF over GST control) | 1.05 fold enrichment (6-mer frequency, TF over GST control) | 1.14 fold enrichment (6-mer frequency, TF over GST control) |  | 1.05 fold enrichment (6-mer frequency, TF over GST control) |  |
| CGAGCT | 1.09 fold enrichment (6-mer frequency, TF over GST control) | 1.02 fold enrichment (6-mer frequency, TF over GST control) | 1.07 fold enrichment (6-mer frequency, TF over GST control) | 1.04 fold enrichment (6-mer frequency, TF over GST control) | 1.02 fold enrichment (6-mer frequency, TF over GST control) |  | 1.06 fold enrichment (6-mer frequency, TF over GST control) | 1.01 fold enrichment (6-mer frequency, TF over GST control) |
| CACTGG | 1.17 fold enrichment (6-mer frequency, TF over GST control) | 1.16 fold enrichment (6-mer frequency, TF over GST control) | 1.01 fold enrichment (6-mer frequency, TF over GST control) | 1.02 fold enrichment (6-mer frequency, TF over GST control) | 1.03 fold enrichment (6-mer frequency, TF over GST control) |  | 1.07 fold enrichment (6-mer frequency, TF over GST control) | 1.04 fold enrichment (6-mer frequency, TF over GST control) |
| GAAAAG | 1 fold enrichment (6-mer frequency, TF over GST control) | 1.09 fold enrichment (6-mer frequency, TF over GST control) | 1.05 fold enrichment (6-mer frequency, TF over GST control) | 1.01 fold enrichment (6-mer frequency, TF over GST control) | 1.13 fold enrichment (6-mer frequency, TF over GST control) | 1.12 fold enrichment (6-mer frequency, TF over GST control) |  | 1.18 fold enrichment (6-mer frequency, TF over GST control) |
| CAATAG | 1.21 fold enrichment (6-mer frequency, TF over GST control) | 1.02 fold enrichment (6-mer frequency, TF over GST control) | 1.08 fold enrichment (6-mer frequency, TF over GST control) | 1.08 fold enrichment (6-mer frequency, TF over GST control) | 1.11 fold enrichment (6-mer frequency, TF over GST control) |  | 1.09 fold enrichment (6-mer frequency, TF over GST control) | 1.12 fold enrichment (6-mer frequency, TF over GST control) |
| GGCTAG | 1.17 fold enrichment (6-mer frequency, TF over GST control) | 1.06 fold enrichment (6-mer frequency, TF over GST control) | 1.14 fold enrichment (6-mer frequency, TF over GST control) | 1.14 fold enrichment (6-mer frequency, TF over GST control) | 1.2 fold enrichment (6-mer frequency, TF over GST control) |  | 1.13 fold enrichment (6-mer frequency, TF over GST control) | 1.18 fold enrichment (6-mer frequency, TF over GST control) |
| TACTGA | 1.17 fold enrichment (6-mer frequency, TF over GST control) | 1.13 fold enrichment (6-mer frequency, TF over GST control) | 1.1 fold enrichment (6-mer frequency, TF over GST control) | 1.14 fold enrichment (6-mer frequency, TF over GST control) | 1.01 fold enrichment (6-mer frequency, TF over GST control) |  | 1.11 fold enrichment (6-mer frequency, TF over GST control) |  |
